# ChEMBL document CHEMBL4513135, “CO-ADD screening of IQOG CSIS (Spain) compounds”
# Measured potencies and affinities stand elsewhere.
# Experiments:
# Staphylococcus aureus = conditions: Concentration 32 ug.mL-1; ASSAY_TEST Inhibition of Bacterial Growth; detection method Absorption (OD600); MEDIA CAMHB; plate type 384well; NBS; CORNING #3640; time 18 hr
# Escherichia coli = conditions: Concentration 32 ug.mL-1; ASSAY_TEST Inhibition of Bacterial Growth; detection method Absorption (OD600); MEDIA CAMHB; plate type 384well; NBS; CORNING #3640; time 18 hr
SMILES,Inhibition (Staphylococcus aureus) [%],Inhibition (Escherichia coli) [%]
COc1ccc(C=C2N=C(c3ccccc3)OC2=O)cc1,12.56,14.02
Cc1nc(Nc2ccccc2)c2cnn(-c3ccccc3)c2n1,6.87,6.44
N#Cc1cccnc1Cl,22.89,-20.17
C=C1CN(C)c2ncc(C#N)c(=N)n21,2.81,-21.82
CCCC(C)NNC(=O)c1cc2ccccc2[nH]1 (configuration not stated),2.06,3.83
c1ccc(CNc2ncnc3c2cnn3-c2ccccc2)cc1,7.54,6.64
N#Cc1cc(C#N)c(NCCCC2CCN(Cc3ccccc3)CC2)nc1N,49.11,-3.28
COc1ccccc1-c1c(C#N)c(=O)oc2c1ccc1ccccc12,27.34,19.18
CCOC(=O)C1=C(C)Nc2nc3c(c(N)c2C1c1cccc(OC)c1)CCCC3 (configuration not stated),17.18,-19.26
Cc1ccc(CNNC(N)=O)cc1.Cl,4.52,6.79
Cc1ccc(CNNC(=O)c2cc3ccccc3n2C)cc1,-9.87,-8.9
N#Cc1cc(C#N)c(N2CCCC2)nc1N1CCCC1,17.61,8.77
CCOC(=O)c1cc2cc(OCc3ccccc3)ccc2[nH]1,7.82,5.9
CCOC(=O)/C(=C\c1ccccc1)C(=O)c1ccccc1,9.55,10.95
CC(=O)Oc1ccc(C=C2N=C(c3ccccc3)OC2=O)c(OC(C)=O)c1,7.39,7.35
COc1cccc(C2C(C#N)=C(N)Oc3ccc4ccccc4c32)c1 (configuration not stated),40.42,-5.36
COc1ccc(C2c3ccc4ccccc4c3OC(=NBr)C2(Br)C#N)cc1OC (configuration not stated),21.78,-14.95
CSC1=NC2(CC2c2ccccc2)C(=O)N1 (configuration not stated),10.34,2.43
COc1ccc2cc(C3C4=C(CC(C)(C)CC4=O)Oc4nc5c(c(N)c43)CCCC5)c(Cl)nc2c1 (configuration not stated),25.96,20.91
CC1=N/C(=C(\C)c2ccccc2)C(=O)O1,-1.19,0.61
C#CCNc1nc(NCC#C)c(C#N)cc1C#N,-5.55,-10.16

SMILES,Inhibition (Staphylococcus aureus) [%],Inhibition (Escherichia coli) [%]
CCC(CC)NNC(=O)c1c[nH]c2ccccc12.Cl,4.35,0.83
C#CCNc1ncc(C#N)c(N)n1,8.61,-16.66
C#CCn1c(N)c(C#N)c2cc(O)ccc21,28.27,-2.03
CCOC(=O)C1=C(C)OC(N)=C(C#N)C1c1ccc(F)cc1 (configuration not stated),19.76,-10.2
C#CC[n+]1ccccc1N.[Br-],6.4,12.69
O=C1NC(=O)C(=Cc2ccccc2)N1,16.19,11.12
N#CC1=C(N)Oc2ccc3ccccc3c2C1c1ccc(O)cc1 (configuration not stated),42.7,-6.77
C1CNCCNCCNCCNC1,30,9.31
CC(=NNC(N)=O)c1c[nH]c2ccccc12,2.54,16.24
N#Cc1c(Cl)nc(Cl)c(C#N)c1-c1ccccc1,37.97,-3.96
C#CCNc1nc(NCCCC2CCN(Cc3ccccc3)CC2)c(C#N)cc1C#N.Cl,-16.88,-13.89
N#CC1=C(N)Oc2c(ccc3ccccc23)C1c1ccc(Cl)c(Cl)c1 (configuration not stated),0.79,0.95
COc1nc(NC(C)=O)c(C#N)c(-c2ccccc2)c1C#N,21.1,-7.58
N#C/C(=C\c1ccccc1Cl)C(=O)c1ccccc1,33.12,20.31
NNC(=O)CCc1c[nH]c2ccccc12,1.93,6.66
C#CCN(C)c1ncc(C#N)c(N)n1,39.34,-4.49
O=C(N/N=C/c1c[nH]c2ccccc12)c1cc2ccccc2[nH]1,11.07,9.94
Cc1ccc2nc(Cl)c(/C=N/C(C)(C)C)cc2c1,28.46,12.92
Cc1ccc2nc(Cl)c(/C=N/N)cc2c1,28.8,25.39
C#CCNc1nc(NC2CCN(Cc3ccccc3)CC2)c(C#N)cc1C#N.Cl,-1.55,-6.24
